Columns and labels:
Experiment in all cases: log2 ratio of Biotin-Ahx-Ub-VS probe labelling (fragment/DMSO); higher = less target engagement (more negative = stronger competition), active = hit call of the paper (q ≤ 0.05, log2 ratio ≤ -1)
Conditions in all cases: compound concentration: 200 uM; treatment time: 3 h
[1] = target: T1, USP19 (UniProt O94966)
T1 sequence (whole entry): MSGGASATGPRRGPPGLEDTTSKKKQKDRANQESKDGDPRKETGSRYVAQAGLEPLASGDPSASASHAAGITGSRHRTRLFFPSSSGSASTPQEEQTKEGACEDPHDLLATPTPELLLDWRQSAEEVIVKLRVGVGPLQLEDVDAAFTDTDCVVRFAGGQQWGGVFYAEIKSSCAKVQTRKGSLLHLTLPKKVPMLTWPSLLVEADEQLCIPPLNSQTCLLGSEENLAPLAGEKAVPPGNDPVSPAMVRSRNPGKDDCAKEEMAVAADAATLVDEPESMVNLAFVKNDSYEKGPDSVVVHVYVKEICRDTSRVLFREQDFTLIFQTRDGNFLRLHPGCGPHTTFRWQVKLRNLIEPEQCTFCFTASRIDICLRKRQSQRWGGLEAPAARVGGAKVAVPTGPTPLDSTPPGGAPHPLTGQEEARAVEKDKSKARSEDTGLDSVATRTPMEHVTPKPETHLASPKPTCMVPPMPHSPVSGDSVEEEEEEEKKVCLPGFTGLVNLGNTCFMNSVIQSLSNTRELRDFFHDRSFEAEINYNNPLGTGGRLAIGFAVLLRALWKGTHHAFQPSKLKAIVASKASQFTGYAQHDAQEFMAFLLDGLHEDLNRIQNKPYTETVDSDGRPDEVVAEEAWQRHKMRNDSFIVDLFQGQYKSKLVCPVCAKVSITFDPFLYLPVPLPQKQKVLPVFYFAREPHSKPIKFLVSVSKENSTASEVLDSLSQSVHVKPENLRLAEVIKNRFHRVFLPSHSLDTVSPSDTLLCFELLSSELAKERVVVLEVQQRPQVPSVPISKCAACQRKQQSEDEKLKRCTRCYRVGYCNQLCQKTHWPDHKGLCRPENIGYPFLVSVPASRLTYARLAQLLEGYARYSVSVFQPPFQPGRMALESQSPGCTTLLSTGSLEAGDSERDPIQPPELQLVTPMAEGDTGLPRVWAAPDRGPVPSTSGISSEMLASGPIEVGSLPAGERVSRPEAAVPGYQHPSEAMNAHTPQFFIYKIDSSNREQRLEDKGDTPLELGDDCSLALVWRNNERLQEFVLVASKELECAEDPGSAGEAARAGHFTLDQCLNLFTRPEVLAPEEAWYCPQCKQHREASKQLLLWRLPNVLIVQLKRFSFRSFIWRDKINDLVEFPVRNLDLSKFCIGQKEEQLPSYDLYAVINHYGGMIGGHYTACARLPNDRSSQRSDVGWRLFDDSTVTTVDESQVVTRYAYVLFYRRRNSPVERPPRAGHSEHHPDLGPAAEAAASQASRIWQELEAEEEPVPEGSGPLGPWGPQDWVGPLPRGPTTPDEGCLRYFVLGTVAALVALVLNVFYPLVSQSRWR
Outline: (§1)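 Triplicate samples of HEK293T lysate, 495 µg each, received fragment at 200 µM or vehicle for 3 h, followed by Biotin-Ahx-Ub-VS (0.5 µM final) for 1 h. After NeutrAvidin enrichment of labelled DUBs and LysC/trypsin digestion, peptides were run by diaPASEF LC-MS/MS. The values are average log2 fragment/vehicle ratios from global-median-normalised Spectronaut label-free quantities, tested by unpaired t-test on proteins having ≥2 unique peptides.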

[2] = target: USP24 (UniProt Q9UPU5)
USP24, sequence (Q9UPU5 whole entry): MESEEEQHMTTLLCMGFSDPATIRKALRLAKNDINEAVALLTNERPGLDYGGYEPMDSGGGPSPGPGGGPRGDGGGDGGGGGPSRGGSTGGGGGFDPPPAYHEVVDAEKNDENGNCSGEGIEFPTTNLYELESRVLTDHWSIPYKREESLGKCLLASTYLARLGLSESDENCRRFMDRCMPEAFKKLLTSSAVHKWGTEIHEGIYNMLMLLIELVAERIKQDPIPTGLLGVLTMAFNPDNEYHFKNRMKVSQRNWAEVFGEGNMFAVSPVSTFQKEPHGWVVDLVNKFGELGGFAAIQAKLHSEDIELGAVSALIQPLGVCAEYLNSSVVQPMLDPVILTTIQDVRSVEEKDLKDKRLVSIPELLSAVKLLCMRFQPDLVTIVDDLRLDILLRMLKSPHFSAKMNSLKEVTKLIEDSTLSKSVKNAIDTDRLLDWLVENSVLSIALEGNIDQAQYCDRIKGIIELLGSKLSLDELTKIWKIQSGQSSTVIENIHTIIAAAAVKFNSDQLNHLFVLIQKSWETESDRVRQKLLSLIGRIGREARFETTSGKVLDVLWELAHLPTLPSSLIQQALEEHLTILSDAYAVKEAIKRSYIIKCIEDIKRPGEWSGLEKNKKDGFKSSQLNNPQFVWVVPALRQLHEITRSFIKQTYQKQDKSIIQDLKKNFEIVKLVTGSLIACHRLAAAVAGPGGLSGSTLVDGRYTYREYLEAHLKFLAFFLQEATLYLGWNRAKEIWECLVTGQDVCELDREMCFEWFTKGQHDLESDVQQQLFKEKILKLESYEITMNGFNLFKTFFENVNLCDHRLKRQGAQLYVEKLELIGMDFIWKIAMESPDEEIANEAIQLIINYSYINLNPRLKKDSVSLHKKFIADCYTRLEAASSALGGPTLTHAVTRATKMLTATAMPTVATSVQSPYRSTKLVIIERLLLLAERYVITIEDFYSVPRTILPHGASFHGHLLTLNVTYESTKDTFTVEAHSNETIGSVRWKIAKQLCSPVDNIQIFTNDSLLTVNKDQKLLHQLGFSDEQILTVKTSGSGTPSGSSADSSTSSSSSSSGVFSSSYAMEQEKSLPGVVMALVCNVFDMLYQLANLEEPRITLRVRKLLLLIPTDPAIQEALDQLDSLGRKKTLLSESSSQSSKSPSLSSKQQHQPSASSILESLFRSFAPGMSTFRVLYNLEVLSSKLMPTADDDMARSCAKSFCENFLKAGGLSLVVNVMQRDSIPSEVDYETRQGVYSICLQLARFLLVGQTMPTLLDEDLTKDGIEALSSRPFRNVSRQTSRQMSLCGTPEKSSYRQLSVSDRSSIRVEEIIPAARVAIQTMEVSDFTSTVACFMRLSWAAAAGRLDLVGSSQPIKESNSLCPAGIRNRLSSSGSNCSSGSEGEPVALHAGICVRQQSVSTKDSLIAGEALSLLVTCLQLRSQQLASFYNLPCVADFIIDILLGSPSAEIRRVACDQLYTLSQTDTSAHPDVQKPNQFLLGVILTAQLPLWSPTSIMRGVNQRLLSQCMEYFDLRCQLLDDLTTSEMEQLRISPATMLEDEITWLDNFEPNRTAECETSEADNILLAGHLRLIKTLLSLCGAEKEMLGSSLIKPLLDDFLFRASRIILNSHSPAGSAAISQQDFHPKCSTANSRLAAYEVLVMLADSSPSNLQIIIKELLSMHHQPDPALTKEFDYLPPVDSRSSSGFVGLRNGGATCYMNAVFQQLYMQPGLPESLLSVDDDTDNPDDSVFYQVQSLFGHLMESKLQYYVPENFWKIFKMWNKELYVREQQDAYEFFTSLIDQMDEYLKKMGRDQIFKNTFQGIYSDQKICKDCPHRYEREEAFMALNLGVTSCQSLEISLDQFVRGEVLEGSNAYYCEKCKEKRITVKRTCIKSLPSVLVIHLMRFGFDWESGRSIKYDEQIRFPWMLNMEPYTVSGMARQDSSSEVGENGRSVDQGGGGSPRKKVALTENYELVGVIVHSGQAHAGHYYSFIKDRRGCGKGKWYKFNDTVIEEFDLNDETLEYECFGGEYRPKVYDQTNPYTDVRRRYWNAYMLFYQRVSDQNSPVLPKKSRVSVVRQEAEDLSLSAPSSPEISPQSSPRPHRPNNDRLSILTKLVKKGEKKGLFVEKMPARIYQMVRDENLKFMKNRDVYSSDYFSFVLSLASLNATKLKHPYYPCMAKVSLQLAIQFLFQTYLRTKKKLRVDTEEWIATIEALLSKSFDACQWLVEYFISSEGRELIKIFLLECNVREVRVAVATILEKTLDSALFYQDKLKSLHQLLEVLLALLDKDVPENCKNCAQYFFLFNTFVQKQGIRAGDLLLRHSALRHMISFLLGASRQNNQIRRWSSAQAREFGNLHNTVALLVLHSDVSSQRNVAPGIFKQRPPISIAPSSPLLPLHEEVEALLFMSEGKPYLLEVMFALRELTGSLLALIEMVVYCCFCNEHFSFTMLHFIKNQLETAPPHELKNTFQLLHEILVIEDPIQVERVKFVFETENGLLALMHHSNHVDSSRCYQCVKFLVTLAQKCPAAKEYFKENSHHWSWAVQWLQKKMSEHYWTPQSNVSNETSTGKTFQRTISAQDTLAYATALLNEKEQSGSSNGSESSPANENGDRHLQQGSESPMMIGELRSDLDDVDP
Outline: as §1

[3] = target: T2, USP25 (UniProt Q9UHP3)
T2 sequence (whole entry): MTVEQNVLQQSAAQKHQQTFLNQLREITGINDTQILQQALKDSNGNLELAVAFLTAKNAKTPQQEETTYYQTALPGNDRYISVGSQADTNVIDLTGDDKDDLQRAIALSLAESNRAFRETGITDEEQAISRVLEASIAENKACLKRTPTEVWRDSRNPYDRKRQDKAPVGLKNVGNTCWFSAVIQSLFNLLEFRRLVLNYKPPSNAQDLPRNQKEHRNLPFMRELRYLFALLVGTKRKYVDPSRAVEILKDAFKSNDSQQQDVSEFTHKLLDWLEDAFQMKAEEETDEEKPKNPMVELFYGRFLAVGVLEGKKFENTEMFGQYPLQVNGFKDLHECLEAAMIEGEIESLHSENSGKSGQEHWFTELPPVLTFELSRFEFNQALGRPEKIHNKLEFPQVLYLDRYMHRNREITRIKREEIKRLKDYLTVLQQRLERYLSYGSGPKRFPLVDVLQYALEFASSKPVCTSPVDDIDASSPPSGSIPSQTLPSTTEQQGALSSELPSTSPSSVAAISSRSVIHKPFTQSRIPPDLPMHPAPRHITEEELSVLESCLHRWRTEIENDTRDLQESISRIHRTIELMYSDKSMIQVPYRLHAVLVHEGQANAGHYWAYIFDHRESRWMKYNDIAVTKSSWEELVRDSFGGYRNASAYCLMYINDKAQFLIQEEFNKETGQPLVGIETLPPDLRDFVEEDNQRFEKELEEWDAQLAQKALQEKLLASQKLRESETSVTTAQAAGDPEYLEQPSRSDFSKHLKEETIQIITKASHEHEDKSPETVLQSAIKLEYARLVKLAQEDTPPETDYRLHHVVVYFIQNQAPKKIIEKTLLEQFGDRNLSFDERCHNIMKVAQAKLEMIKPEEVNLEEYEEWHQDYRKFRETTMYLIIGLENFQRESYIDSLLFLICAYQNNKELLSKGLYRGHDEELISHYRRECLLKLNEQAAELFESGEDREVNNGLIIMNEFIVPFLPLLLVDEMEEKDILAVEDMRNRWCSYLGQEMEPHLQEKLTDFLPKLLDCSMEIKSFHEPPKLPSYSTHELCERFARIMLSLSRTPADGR
Outline: as §1

[4] = target: T3, USP28 (UniProt Q96RU2)
T3 sequence (whole entry): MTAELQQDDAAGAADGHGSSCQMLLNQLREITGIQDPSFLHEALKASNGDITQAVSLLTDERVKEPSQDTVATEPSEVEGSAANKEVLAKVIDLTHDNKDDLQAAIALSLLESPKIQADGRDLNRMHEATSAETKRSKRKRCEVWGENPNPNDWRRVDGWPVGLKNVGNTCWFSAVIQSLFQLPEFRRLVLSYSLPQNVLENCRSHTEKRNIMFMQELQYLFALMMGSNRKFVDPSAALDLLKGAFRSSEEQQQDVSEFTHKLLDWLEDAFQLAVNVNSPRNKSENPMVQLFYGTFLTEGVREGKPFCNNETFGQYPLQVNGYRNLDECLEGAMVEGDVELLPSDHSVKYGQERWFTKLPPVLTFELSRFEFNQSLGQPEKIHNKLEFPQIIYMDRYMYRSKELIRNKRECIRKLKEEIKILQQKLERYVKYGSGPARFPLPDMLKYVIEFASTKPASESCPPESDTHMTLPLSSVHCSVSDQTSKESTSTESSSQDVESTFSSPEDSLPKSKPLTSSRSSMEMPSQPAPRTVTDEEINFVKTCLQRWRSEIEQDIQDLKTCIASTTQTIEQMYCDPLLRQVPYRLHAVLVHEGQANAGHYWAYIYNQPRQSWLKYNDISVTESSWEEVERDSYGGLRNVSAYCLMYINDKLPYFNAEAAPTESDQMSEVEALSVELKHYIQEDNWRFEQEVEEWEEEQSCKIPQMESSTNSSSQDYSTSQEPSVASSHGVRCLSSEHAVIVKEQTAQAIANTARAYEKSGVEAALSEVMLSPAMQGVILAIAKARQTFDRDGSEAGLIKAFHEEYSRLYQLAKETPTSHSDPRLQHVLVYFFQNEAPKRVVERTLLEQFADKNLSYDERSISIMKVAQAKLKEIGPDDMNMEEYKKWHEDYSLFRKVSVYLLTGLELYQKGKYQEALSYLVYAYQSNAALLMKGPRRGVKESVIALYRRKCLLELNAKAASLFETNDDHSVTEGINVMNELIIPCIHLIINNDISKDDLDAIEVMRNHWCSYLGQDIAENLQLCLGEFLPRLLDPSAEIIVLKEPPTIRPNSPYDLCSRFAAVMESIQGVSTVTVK
Outline: as §1

Measured: log2 ratio of Biotin-Ahx-Ub-VS probe labelling

Cc1ccc(CN(CCO)C(=O)CCl)cc1
inactive: [1] -0.37 | [2] -0.445 | [3] -0.431 | [4] -0.569

— the supplement of paper PMC11732987, “Enantioselective OTUD7B fragment discovery through chemoproteomics screening and high-throughput optimisation” (Communications Chemistry, 2025)
